These results are taken from PubChem BioAssay (NCATS).

Inconclusive results are not listed. Activity calls are given as the source filed them. Unless noted, the call rests on the fitted dose curve. A value given as a limit tells only on which side of the number the result lay.

Assay [1] has as its target Glucocorticoid receptor (Homo sapiens) (UniProt P04150). Briefly: GR-EFC Redistribution (AID 451). Further: potency means the concentration at half of the fitted maximal effect. To be noted: CHO-K1 GR-EFC translocation, beta-gal luminescence, 2 h. The method in brief: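 CHO-K1 cells stably expressing nuclear-localized β-gal enzyme acceptor and GR fused C-terminally to the enzyme donor fragment; ligand-driven nuclear translocation restores β-gal by complementation. Compounds titrated up to 46 uM final, 2 h at 37 °C; luminescence read.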

In assay [2] the target is Mitogen-activated protein kinase 10 (Mus musculus) (UniProt Q61831). Briefly: JNK3 AlphaScreen Assay (AID 530; active means well fitted curve in either direction with a large enough effect, not every such curve was filed as active;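 further: kinase came from lysate of stimulated human HepG2 cells; on the % scale 0 is the no-effect control and ±100 the full control effect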). To be noted: JNK3 lysate, c-Jun phosphorylation; series mostly up to 25.6 µM. Summed up: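 Biotinylated GST-cJun(1-79) served as substrate for JNK3 in HepG2 lysates stimulated with IL-1beta and TNF-alpha. ATP was 10 uM final, pH 7.6. Ser73 phosphorylation was quantified by AlphaScreen (680 nm excitation).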

The target of assay [3] is 3',5'-cyclic-AMP phosphodiesterase 4B (Homo sapiens) (UniProt Q07343). Briefly: qHTS Assay for Inhibitors of PDE-IV (AID 607; active means well fitted activation curve with a large enough effect in the main read-out, with a control signal flat, not every such curve was filed as active; further: % of control where 0% means no effect). To be noted: HEK293 ACTOne CNG channel cells, membrane potential fluorescence; series mostly up to 22.9 µM. The method in brief:
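HEK293 ACTOne cells with CNG channel (1000/well), endogenous PDE4; membrane potential dye, compounds up to 22.9 uM final. Fluorescence Ex 535/Em 590; RO 20-1724 (100 uM final) as reference.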

The nature of assay [4]: qHTS Assay for Lipid Storage Modulators (AID 1519). Further: potency means the concentration at half of the fitted maximal effect. On activity change, negative = inhibition: on the % scale 0 is the no-effect control and ±100 the full control effect. To be noted: Drosophila S3 cells, BODIPY lipid droplet/cell ratio, laser cytometry, cells loaded with oleic acid. The method in brief: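 Cells seeded at 5,000 per well were treated with compounds over a concentration series and loaded with oleic acid (400 uM, as added). Lipid droplet fluorescence (488 nm excitation, 500-530 nm channel) was read by laser-scanning cytometry and normalized to 20 uM Triacsin C.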

Assay [5] deals with Ubiquitin carboxyl-terminal hydrolase 1 (Homo sapiens) (UniProt O94782). Briefly: Inhibitors of USP1/UAF1: Pilot qHTS (AID 504865; active means well fitted curve in the direction sought with a large enough effect; an effect the other way counts as inactive or inconclusive;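 further: rhodamine fluorescence freed from ubiquitin-rhodamine substrate followed over time; top concentration of the series differs between compounds; on the % scale 0 is the no-effect control and ±100 the full control effect; nearly all actives have a fitted effect of over 35% in size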). To be noted: purified USP1/UAF1, Ub-rhodamine cleavage fluorescence; series mostly up to 114 µM. Summed up:
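USP1/UAF1 complex at 1 nM preincubated 15 min at room temperature with compound, then Ub-Rho substrate added at 150 nM final. Fluorescence (480/540 nm) read kinetically in 50 mM HEPES pH 7.8, 0.5 mM EDTA, 1 mM TCEP, 0.1 mg/ml BSA, 0.01% Tween-20.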

Assay [6] has as its target ATP-dependent 6-phosphofructokinase (Trypanosoma brucei brucei) (UniProt O15648). Briefly: qHTS Assay to Find Inhibitors of T. brucei phosphofructokinase: hit validation (AID 492961; active means well fitted curve in the direction sought with a large enough effect; an effect the other way counts as inactive or inconclusive;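 further: luminescence reports ADP formed as PFK phosphorylates fructose-6-phosphate with ATP; on the % scale 0 is the no-effect control and ±100 the full control effect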). To be noted: T. brucei PFK, ADP-Glo luminescence; series mostly up to 24.3 µM. Summed up: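 Reaction: 0.1 M triethanolamine pH 8.0, 5 mM MgCl2, F6P 0.5 mM, ATP 0.1 mM, PFK 1.25 nM, 45 min RT. Read-out: ADP-Glo luminescence. Analysis: concentration-response fits, classed by r2 and efficacy.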

In assay [7] the target is Luciferin 4-monooxygenase (Photinus pyralis) (UniProt P08659). Briefly: Biochemical firefly luciferase enzyme assay for NPC (AID 624030; active means well fitted curve in the direction sought with a large enough effect; an effect the other way counts as inactive or inconclusive;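 further: purified P. pyralis luciferase at 10 nM with luciferin and ATP substrate; 0% = DMSO and -100% = full luciferase inhibition by PTC124 control; nearly all actives have a fitted effect of over 70% in size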). To be noted: purified P. pyralis luciferase, luminescence, 5 min; series mostly up to 24.9 µM. The method in brief:
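Counter-screen for direct inhibition of the luciferase enzyme by approved-drug library compounds, run at 10 nM enzyme in 50 mM Tris acetate (final). Luminescence was read within 5 min of enzyme-buffer addition and normalized to PTC124 versus DMSO (0%).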

A short description of assay [8]: qHTS profiling for inhibitors of Plasmodium falciparum proliferation (AID 504749; active means well fitted curve in the direction sought with a large enough effect; an effect the other way counts as inactive or inconclusive;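 further: 0% = DMSO vehicle and full inhibition = artemisinin control; nearly all actives have a fitted effect of over 60% in size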). To be noted: P. falciparum in erythrocytes, SYBR Green DNA, 72 h, at 12.8 µM (top of the series). The method in brief: (§1)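 Fluorescence of SYBR Green-bound parasite DNA, read at 485/535 nm, served as the growth measure. Infected erythrocytes were cultured with compound 72 h; artemisinin (0.29 uM) and DMSO wells defined the normalization range.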

Another assay relates to AS120. The assay is described as above. To be noted: P. falciparum in erythrocytes, SYBR Green DNA, 72 h; series mostly up to 12.8 µM. The method in brief:
as §1

The next assay concerns C2A. Described as above. To be noted: P. falciparum in erythrocytes, SYBR Green DNA, 72 h; series mostly up to 12.8 µM. Summed up:
as §1

Another assay has as its system CP191. The assay is described as above. To be noted: P. falciparum in erythrocytes, SYBR Green DNA, 72 h; series mostly up to 12.8 µM. Summed up: as §1
In the next assay the test system is CP217. Described as above. To be noted: P. falciparum in erythrocytes, SYBR Green DNA, 72 h; series mostly up to 12.8 µM. Summed up: as §1
The test system of the next assay is CP305. The assay is described as above. To be noted: P. falciparum in erythrocytes, SYBR Green DNA, 72 h; series mostly up to 12.8 µM. The method in brief:
as §1

A further assay has as its system CP329. Described as above. To be noted: P. falciparum in erythrocytes, SYBR Green DNA, 72 h; series mostly up to 12.8 µM. Summed up:
as §1

The test system of another assay is ECU. Described as above. To be noted: P. falciparum in erythrocytes, SYBR Green DNA, 72 h; series mostly up to 12.8 µM. Summed up:
as §1

The test system of a further assay is FAB9. Described as above. To be noted: P. falciparum in erythrocytes, SYBR Green DNA, 72 h; series mostly up to 12.8 µM. The method in brief:
as §1

The subject of the next assay is N140. Described as above. To be noted: P. falciparum in erythrocytes, SYBR Green DNA, 72 h; series mostly up to 12.8 µM. Summed up: as §1
A further assay relates to PC15. Described as above. To be noted: P. falciparum in erythrocytes, SYBR Green DNA, 72 h; series mostly up to 12.8 µM. Summed up:
as §1

A further assay has as its system PC49. Described as above. To be noted: P. falciparum in erythrocytes, SYBR Green DNA, 72 h; series mostly up to 12.8 µM. Summed up:
as §1

A further assay deals with TAB165. The description is as above. To be noted: P. falciparum in erythrocytes, SYBR Green DNA, 72 h; series mostly up to 12.8 µM. The method in brief: as §1
Where [9] appears, read: measured here: cell count channel max response.
Where [10] appears, read: measured here: lipid channel max response.

Chain of 3',5'-cyclic-AMP phosphodiesterase 4B (Homo sapiens) (Q07343 whole entry, looked up): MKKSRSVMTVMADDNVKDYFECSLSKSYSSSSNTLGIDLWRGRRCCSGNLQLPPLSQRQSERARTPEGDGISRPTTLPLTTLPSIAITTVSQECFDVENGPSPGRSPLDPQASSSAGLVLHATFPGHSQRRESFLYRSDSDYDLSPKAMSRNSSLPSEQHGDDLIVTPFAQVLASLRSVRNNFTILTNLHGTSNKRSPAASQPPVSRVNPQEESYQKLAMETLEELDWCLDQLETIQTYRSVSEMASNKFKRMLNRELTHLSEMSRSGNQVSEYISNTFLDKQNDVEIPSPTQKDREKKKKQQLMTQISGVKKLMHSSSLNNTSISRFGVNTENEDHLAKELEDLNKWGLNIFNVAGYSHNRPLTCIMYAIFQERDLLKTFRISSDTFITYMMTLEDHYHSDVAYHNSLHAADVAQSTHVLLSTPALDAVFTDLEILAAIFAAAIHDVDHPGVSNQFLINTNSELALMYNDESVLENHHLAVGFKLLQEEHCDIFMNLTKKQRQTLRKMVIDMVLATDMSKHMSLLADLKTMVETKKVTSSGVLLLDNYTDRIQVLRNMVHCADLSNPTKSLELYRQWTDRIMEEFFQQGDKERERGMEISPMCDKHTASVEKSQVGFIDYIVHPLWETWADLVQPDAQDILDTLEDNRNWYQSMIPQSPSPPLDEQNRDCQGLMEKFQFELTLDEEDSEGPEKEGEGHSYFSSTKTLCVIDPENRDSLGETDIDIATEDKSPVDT
Chain of Ubiquitin carboxyl-terminal hydrolase 1 (Homo sapiens) (O94782 whole entry, looked up): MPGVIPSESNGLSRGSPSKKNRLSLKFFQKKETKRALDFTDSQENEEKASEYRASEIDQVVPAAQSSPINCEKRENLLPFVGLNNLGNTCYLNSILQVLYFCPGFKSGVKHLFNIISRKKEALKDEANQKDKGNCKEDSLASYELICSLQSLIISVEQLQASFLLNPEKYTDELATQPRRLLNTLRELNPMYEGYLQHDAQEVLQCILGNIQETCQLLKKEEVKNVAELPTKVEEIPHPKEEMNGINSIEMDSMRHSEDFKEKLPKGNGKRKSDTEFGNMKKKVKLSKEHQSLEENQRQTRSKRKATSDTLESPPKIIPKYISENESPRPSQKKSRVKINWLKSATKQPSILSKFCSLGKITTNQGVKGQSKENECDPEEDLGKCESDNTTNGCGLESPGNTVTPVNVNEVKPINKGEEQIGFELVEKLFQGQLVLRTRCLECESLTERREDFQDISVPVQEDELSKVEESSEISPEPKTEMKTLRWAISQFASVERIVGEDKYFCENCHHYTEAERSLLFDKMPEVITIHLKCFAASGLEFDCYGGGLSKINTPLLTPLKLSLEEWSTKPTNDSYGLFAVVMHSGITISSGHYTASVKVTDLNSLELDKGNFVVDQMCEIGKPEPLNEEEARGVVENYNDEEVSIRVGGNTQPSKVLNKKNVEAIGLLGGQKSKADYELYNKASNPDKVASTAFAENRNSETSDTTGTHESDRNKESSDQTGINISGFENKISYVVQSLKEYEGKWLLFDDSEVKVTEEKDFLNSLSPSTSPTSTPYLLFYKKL
Chain of Glucocorticoid receptor (Homo sapiens) (P04150 whole entry, looked up, the tested form may be a part): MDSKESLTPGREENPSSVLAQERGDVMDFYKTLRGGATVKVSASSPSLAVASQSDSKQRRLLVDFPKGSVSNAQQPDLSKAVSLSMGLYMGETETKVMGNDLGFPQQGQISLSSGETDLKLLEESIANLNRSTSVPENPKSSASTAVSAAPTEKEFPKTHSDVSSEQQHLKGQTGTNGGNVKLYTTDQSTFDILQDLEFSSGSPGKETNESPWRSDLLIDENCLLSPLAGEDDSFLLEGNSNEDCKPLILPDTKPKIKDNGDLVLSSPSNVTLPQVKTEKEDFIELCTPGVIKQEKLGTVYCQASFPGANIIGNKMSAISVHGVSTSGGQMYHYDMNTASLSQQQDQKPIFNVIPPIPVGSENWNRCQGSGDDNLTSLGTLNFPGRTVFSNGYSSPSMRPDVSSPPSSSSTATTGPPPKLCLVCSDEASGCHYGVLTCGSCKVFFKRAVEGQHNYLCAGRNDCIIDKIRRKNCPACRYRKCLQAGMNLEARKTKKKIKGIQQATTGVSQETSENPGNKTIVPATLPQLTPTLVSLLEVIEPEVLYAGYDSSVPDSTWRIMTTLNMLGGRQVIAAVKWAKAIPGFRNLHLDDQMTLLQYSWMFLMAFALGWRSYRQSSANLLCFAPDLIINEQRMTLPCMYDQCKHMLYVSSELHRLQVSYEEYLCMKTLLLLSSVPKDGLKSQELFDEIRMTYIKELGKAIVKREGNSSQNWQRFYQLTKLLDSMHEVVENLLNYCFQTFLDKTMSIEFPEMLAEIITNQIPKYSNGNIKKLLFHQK
Chain of Luciferin 4-monooxygenase (Photinus pyralis) (P08659 whole entry, looked up): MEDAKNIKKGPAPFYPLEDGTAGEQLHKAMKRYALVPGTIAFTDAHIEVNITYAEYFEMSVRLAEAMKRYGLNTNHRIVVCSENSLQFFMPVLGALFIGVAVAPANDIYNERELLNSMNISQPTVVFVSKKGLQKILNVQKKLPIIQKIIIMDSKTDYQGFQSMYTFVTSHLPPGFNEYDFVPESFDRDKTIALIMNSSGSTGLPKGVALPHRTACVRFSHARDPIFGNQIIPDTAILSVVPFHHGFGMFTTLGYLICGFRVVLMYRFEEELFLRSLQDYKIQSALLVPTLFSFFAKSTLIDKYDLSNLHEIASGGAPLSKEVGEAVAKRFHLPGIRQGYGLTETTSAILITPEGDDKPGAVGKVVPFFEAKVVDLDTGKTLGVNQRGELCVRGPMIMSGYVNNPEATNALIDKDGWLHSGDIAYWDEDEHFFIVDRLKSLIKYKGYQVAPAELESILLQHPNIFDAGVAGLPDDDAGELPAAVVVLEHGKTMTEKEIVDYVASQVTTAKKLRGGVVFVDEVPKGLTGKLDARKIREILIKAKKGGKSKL
Chain of ATP-dependent 6-phosphofructokinase (Trypanosoma brucei brucei) (O15648 whole entry, looked up): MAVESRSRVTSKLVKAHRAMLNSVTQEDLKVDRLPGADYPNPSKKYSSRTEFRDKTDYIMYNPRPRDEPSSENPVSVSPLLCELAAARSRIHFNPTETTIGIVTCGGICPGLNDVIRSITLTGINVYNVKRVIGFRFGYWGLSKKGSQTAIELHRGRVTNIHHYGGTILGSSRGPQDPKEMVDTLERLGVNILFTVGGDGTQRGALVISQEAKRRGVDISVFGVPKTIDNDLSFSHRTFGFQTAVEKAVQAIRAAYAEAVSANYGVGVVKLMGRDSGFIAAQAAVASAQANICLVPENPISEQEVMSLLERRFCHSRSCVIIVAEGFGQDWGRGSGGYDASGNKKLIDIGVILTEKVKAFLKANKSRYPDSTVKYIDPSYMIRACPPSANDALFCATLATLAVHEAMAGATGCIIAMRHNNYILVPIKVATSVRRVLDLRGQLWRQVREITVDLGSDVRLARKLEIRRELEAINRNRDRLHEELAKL

For `COCCOC(=O)C1=C(C)NC(C)=C(C(=O)OC(C)C)[C@H]1c1cccc([N+](=O)[O-])c1`, the Potency in assay [1] is > 20.6 µM (inactive). The Potency result in assay [2] and in assay [5] was “inactive” in each case. The result in assay [3] was inactive. Besides, the activity change, negative = inhibition in [4] (at 25.7 µM (top of the series)) is -3.07% (inactive). Moreover, the max response in [4] (setting [9]) is -5.25%; in assay [4] (setting [10]) it was -6.94%.
As for `COc1cccc(-c2nc(NCCc3c[nH]c4ccc(OC)cc34)c3ccccc3n2)c1`, the Potency in assay [1] was > 46 µM (inactive). Besides, the Potency result in assay [2] was “inactive”. The activity change, negative = inhibition in assay [4] (at 57.5 µM (top of the series)) was 5.14% (inactive). Besides, the max response in assay [4] (setting [9]) was -17.7%; in assay [4] (setting [10]), -5.2%.
Turning to `COc1cc2ccc(=O)oc2c(O)c1O`, the Potency in [1] was > 46 µM (inactive). In addition, in assay [3], the outcome was inactive. Also, the activity change, negative = inhibition in assay [4] (at 57.5 µM (top of the series)) was -4.51% (inactive). Moreover, the max response in [4] (setting [9]) came to 13.9%; in [4] (setting [10]), 11.4%.
For `C[C@@H](CN1c2ccccc2Sc2ccccc21)N(C)C`, the Potency result in [2] and in assay [5] was “inactive” each time. Also, in assay [3], the result was inactive. Also, in assay [4] (at 25.7 µM (top of the series)), the activity change, negative = inhibition was -3.2% (inactive). In addition, the max response was -10.2% in assay [4] (setting [9]) and -13.4% in assay [4] (setting [10]).
Turning to `Cc1ccnc(N)c1`, the Potency in [1] was > 46 µM (inactive). Also, in assay [4] (at 57.5 µM (top of the series)), the activity change, negative = inhibition was -1.11% (inactive). For the same compound, the max response in assay [4] (setting [9]) was -7.5%; in assay [4] (setting [10]), -8.73%. In addition, the Potency result in assay [5] is “inactive”.
As for `CC1(C)S[C@@H]2[C@H](NC(=O)[C@@H](N)c3ccccc3)C(=O)N2[C@H]1C(=O)O[C@H]1OC(=O)c2ccccc21`, the Potency entry (in assay [2]; in assay [7]; in the assay with AS120; with C2A; in the assay on CP191; in the assay with CP217) was “inactive” throughout. The Potency result in the assay with CP305, in the assay on CP329, in the assay with ECU, in the assay with FAB9, with N140 and in the assay with PC15 was “inactive” each time. The Potency result with PC49 and with TAB165 was “inactive” throughout. Moreover, the call in assay [3] and in assay [6] was inactive. Besides, the activity change, negative = inhibition in assay [4] (at 25.7 µM (top of the series)) is -2.68% (inactive). Moreover, the max response in assay [4] (setting [9]) is -27.2%; in assay [4] (setting [10]), -29.9%. The figures for the activity, negative = inhibition in [8] (parasite line A) and in assay [8] (parasite line B) were 9.34% (inactive) and 6.7% (inactive), respectively.
On to `CN1[C@H](CC(=O)c2ccccc2)CCC[C@H]1C[C@@H](O)c1ccccc1`, for which the Potency result in assay [2] is “inactive”. Further, the activity change, negative = inhibition in assay [4] (at 57.5 µM (top of the series)) is -2.41% (inactive). The max response in assay [4] (setting [9]) was -11.7%; in assay [4] (setting [10]), -13.6%.
`CC[C@H](C(=O)[C@H](C)[C@H](O)[C@H](C)CCc1ccc(C)c(O)c1C(=O)O)[C@H]1O[C@](CC)([C@@H]2CC[C@@](O)(CC)[C@H](C)O2)C[C@H]1C`: the Potency in assay [1] was > 20.6 µM (inactive); in assay [4], 14.1 µM (active). In addition, the Potency entry in assay [2] is “inactive”. In addition, the max response was -26.4% in assay [4] (setting [9]) and -85.1% in [4] (setting [10]).
For the compound `C[C@@](N)(C(=O)O)c1cccc(CC(=O)O)c1`, in [1], the Potency was > 46 µM (inactive). In addition, the Potency entry in [2] and in [5] was “inactive” each time. In assay [3], the result was inactive. Besides, the activity change, negative = inhibition in [4] (at 57.5 µM (top of the series)) was 1.75% (inactive). Besides, the max response in [4] (setting [9]) stood at 1.61%; in [4] (setting [10]), 3.55%.
As for `NCCC(=O)N[C@@H](Cc1cnc[nH]1)C(=O)O`, the Potency result in [2] is “inactive”. Besides, the compound was called inactive in [3]. Further, in [4] (at 57.5 µM (top of the series)), the activity change, negative = inhibition was -2.81% (inactive). The max response in assay [4] (setting [9]) was -6.32%; in assay [4] (setting [10]), -9.96%.
As for `O=C(c1cc(C(F)(F)F)cc(C(F)(F)F)c1)N1CCC[C@@]2(CCN(c3ccccn3)C2)C1`, the Potency in assay [1] is > 46 µM (inactive). Moreover, the Potency result in assay [2] is “inactive”. Besides, the activity change, negative = inhibition in assay [4] (at 57.5 µM (top of the series)) is -14.3% (inactive). In addition, the max response is -3.88% in [4] (setting [9]) and -16.6% in assay [4] (setting [10]).
On to `O=c1cc(-c2cccc(O)c2)oc2cc(O)ccc12`, for which the Potency in [1] was > 46 µM (inactive). Besides, the Potency result in assay [2] is “inactive”. In addition, the compound was classed as inactive in [3]. Besides, the activity change, negative = inhibition in [4] (at 57.5 µM (top of the series)) was 8.05% (inactive). Besides, the max response worked out at 22.9% in assay [4] (setting [9]) and 28% in [4] (setting [10]).
Take `Nc1ncn([C@H]2O[C@@H](CO)[C@@H](O)[C@@H]2O)c(=O)n1`: the Potency in assay [1] was > 20.6 µM (inactive). The Potency entry in assay [2] and in assay [5] was “inactive” in each case. In addition, in [3], the result was inactive. In assay [4] (at 25.7 µM (top of the series)), the activity change, negative = inhibition is -7.35% (inactive). The max response in assay [4] (setting [9]) was -3.14%; in assay [4] (setting [10]), -7.83%.
